Potency data for 39 molecules are collected here from PubChem BioAssay AID489008 (National Center for Advancing Translational Sciences (NCATS), 2010).

Results filed as inconclusive are left out. Calls of active or inactive are those of the source. Calls follow the shape of the dose curve; as a rule, active = well fitted inhibition curve with a large enough effect; inconclusive = small, poorly fitted or top-dose-only effect; inactive = flat fitted curve, though single readings scatter.
Potency is read from the fitted curve at half-maximal effect.

Chain of Ferritin light chain (Equus caballus) (P02791 2-175 limits assumed): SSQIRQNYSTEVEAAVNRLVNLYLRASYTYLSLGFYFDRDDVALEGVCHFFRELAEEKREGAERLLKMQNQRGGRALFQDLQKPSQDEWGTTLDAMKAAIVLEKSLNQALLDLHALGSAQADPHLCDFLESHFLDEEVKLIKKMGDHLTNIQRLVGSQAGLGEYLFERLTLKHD

This assay addresses Ferritin light chain (Equus caballus) (UniProt P02791). As to the kind of experiment: Confirmation Assay for Identification of Novel General Anesthetics. Also: nearly all actives have a fitted effect of over 40% in size. As to conditions: apoferritin 1-aminoanthracene fluorescence displacement. The essentials: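 Competitive displacement of profluorescent 1-aminoanthracene from 10 uM horse-spleen apoferritin in 50% saturated 1-AMA/PBS; 10 min RT, fluorescence Ex 380/Em 535. Normalized to free 1-AMA and complex; four-parameter Hill fit.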
`NCCOc1ccc(C23CC4CC(CC(C4)C2)C3)cc1`: the Potency is 11.2 µM (active).
As for `Nn1cnc2sc3c(c2c1=O)CCC3`, the figure is 31.6 µM (active); as for `COc1ccc(CNc2ccc(C)c(C)c2)cc1`, 15.8 µM (active).
As for `Cc1ccc(O)c(NC(=O)CCC2CCCCC2)c1`, the figure is 7.94 µM (active); as for `Fc1ccccc1CNc1cc(Cl)cc(Cl)c1`, 14.1 µM (active).
To `NC(=O)COC(=O)CC12CC3CC(CC(C3)C1)C2` belongs 15.8 µM (active); to `CC(C)CCSc1nc2ccccc2[nH]1`, 15.8 µM (active); to `COc1ccc(CNC(=O)COC(=O)CCC2CCCCC2)cc1`, 15.8 µM (active).
For `COc1cc(CNCCO)ccc1OCCc1ccccc1`, the Potency was 15.8 µM (active).
To `CC1(C)CC(=O)N(Cc2ccccc2)C(=O)C1` belongs 8.91 µM (active); to `CC1CCCN(C(=O)Nc2ccc(Br)cc2Cl)C1` (centres undefined), 28.2 µM (active); to `O=S(=O)(NCCC1=CCCCC1)c1ccc(F)cc1`, 8.91 µM (active).
With `O=C(CN1N=C(c2ccc(Cl)cc2)CCC1=O)NCc1ccc(F)cc1`, the Potency was 5.82 µM (active).
For `CCN1C(=O)N(c2ccc(Cl)cc2)C(C)=CC1(C)C`, the Potency was 35.5 µM (active).
As for `Nc1ccc(Nc2ccccc2)c(Cl)c1`, the figure is 12.6 µM (active).
On to `COc1ccc(OCCC(=O)NCC23CC4CC(CC(C4)C2)C3)cc1`, for which the Potency was 6.31 µM (active).
To `CC1CCCC(C)N1C(=O)COc1ccccc1F` (centres undefined) belongs 17.8 µM (active); to `O=C(Nc1cccc(Cl)c1)OCc1cncs1`, 15.8 µM (active); to `O=c1[nH]c(SCC2CCCCO2)nc2ccccc12` (centres undefined), 14.1 µM (active).
As for `Cc1cc(C)cc(OCc2nnc(SCC(=O)OC(C)C)o2)c1`, the figure is 12.6 µM (active).
As for `COc1cccc(NC(=O)CN2C(=O)NC(C)(CCC(C)C)C2=O)c1` (centres undefined), the figure is 17.8 µM (active); as for `Cc1ccc(F)c(NC(=O)CCc2ccccc2)c1`, 15.8 µM (active); as for `O=C(NC1CCCCCC1)C(=S)NCc1ccccc1`, 11.2 µM (active).
As to `CCCNC(=O)c1csc2c1CCCCC2`, the Potency is 28.2 µM (active).
To `CC1(COc2ccc(CC3SC(=O)NC3=O)cc2)CCCCC1` (centres undefined) belongs 14.1 µM (active); to `Cc1ccc(NC(=O)c2ccccc2)cc1OC(=O)c1ccccc1`, 28.2 µM (active).
To `CCCC(C)NS(=O)(=O)c1ccc(OC)c(C)c1` (centres undefined) belongs 20 µM (active); to `Cc1ccc(CC(=O)OCC(=O)NC2CCCC(C)C2C)cc1C` (centres undefined), 28.2 µM (active); to `O=S(=O)(NCCc1ccccc1)c1ccc(Br)s1`, 31.6 µM (active).
To `Nc1ccccc1Oc1ccc2ccccc2c1` belongs 11.2 µM (active).
Turning to `Fc1ccccc1CNc1ccc(Cl)c(Cl)c1`, the Potency is 10 µM (active).
As for `Cc1ccccc1Cn1c(C)cc(C)c(C#N)c1=O`, the Potency is 15.8 µM (active).
As for `Cn1cc(Br)c(C(=O)NC2C3CC4CC(C3)CC2C4)n1` (centres undefined), the figure is 10 µM (active).
As for `Nn1cnnc1SCC(=O)Nc1ccc(C2CCCCC2)cc1`, the figure is 7.08 µM (active).
Take `O=C(NC1C2CC3CC(C2)CC1C3)c1ccc2c(c1)OCO2` (centres undefined): the Potency is 28.2 µM (active).
To `O=C(COC(=O)c1ccccn1)NC12CC3CC(CC(C3)C1)C2` belongs 7.94 µM (active); to `CC(C)c1ccc(NC(=O)C2CC3CCC2C3)cc1` (centres undefined), 31.6 µM (active).
Take `O=C1CC(C2CCCO2)C(=O)N1c1cccc(Cl)c1` (centres undefined): the Potency is 14.1 µM (active).
As for `Cc1ccc(S(=O)(=O)NCCc2ccccc2)cc1`, the figure is 15.8 µM (active).
